Here are results for 12 molecules from PubChem BioAssay (Tox21).

Inconclusive results are not listed. A number with no mark means an inactive call. Calls of active or inactive are those of the source. Unless noted, calls come from the whole dose curve; as a rule, active = well fitted curve in the direction sought with a large enough effect in the repeat runs; inconclusive = weak or mixed curves; inactive = no such curve, though single readings can be large; an effect the other way counts as inactive or inconclusive.

Assay [1] in a line: qHTS assay to identify small molecule agonists of the NFkB signaling pathway - cell viability counter screen (AID 1159515; calls by dose curve; note: % is set by controls: 0 for no effect and ±100 for the full control effect; nearly all actives have a fitted effect of over 55% in size). An outline of the steps: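 Cells are seeded (2,000 NFkB-bla ME-180 per well), rested overnight, and dosed with DMSO-dissolved compounds for 5 hr at 37 C. Viability is then read by CellTiter-Glo luminescence after 30 min at room temperature.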
(In general: qHTS replaces the single test concentration by a dilution series.)

A short description of assay [2]: qHTS assay to identify small molecule agonists of the endoplasmic reticulum stress response signaling pathway (AID 1159516; active = well fitted activation curve with a large enough effect in the signal ratio in the repeat runs, not every such curve was filed as active; the % refers to the signal ratio; note: % is set by controls: 0 for no effect and ±100 for the full control effect). The method, boiled down: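 Cells are seeded at 1,500 per well and incubated overnight. Compounds in DMSO are added for 5 hr at 37 C, then beta-lactamase FRET substrate for 2 hr at room temperature, and fluorescence at 460 and 530 nm is measured.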

The nature of assay [3]: qHTS assay to identify small molecule agonists of the endoplasmic reticulum stress response signaling pathway - cell viability counter screen (AID 1159517; calls by dose curve;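 note: HeLa cells carrying an ER stress response element beta-lactamase reporter; % is set by controls: 0 for no effect and ±100 for the full control effect; nearly all actives have a fitted effect of over 50% in size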). An outline of the steps:
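ESRE-bla HeLa cells (1,500/well) were plated overnight at 37 C and exposed to compounds for 5 hr. After the 2 hr beta-lactamase substrate read, CellTiter-Glo went into the same wells, and luminescence was read after 30 min at room temperature.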

A short description of assay [4]: qHTS assay to identify small molecule agonists of the AP-1 signaling pathway - cell viability counter screen (AID 1159525; calls by dose curve; note: nearly all actives have a fitted effect of over 55% in size). An outline of the steps: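 Intracellular ATP by Cell Titer Glo luminescence (30 min, RT) in the same ME-180 AP-1-bla wells after the 5 h compound exposure at 37 °C. Normalised to tetra n-octyl ammonium bromide and DMSO controls.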
Assay [5] is described as follows: qHTS assay to identify small molecule agonists of the AP-1 signaling pathway (AID 1159526; calls by dose curve; note: % is set by controls: 0 for no effect and ±100 for the full control effect).
A short description of assay [6]: qHTS assay to identify small molecule antagonists of the retinoid acid receptor (RAR) signaling pathway - cell viability counter screen (AID 1159551). Note: % is set by controls: 0 for no effect and ±100 for the full control effect; nearly all actives have a fitted effect of over 35% in size. An outline of the steps:
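Cells (C3RL4) are plated, incubated overnight, dosed with compound in DMSO, then given retinol at 1 uM final. After 6 h at 37 C, CellTiter-Glo is added and luminescence read following 30 min at room temperature.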

Assay [7] in a line: qHTS assay to identify small molecule antagonists of the vitamin D receptor (VDR) signaling pathway - cell viability counter screen (AID 743225). Note: % is set by controls: 0 for no effect and ±100 for the full control effect; nearly all actives have a fitted effect of over 50% in size. The method, boiled down: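 VDR-UAS-bla HEK 293T cells were plated and incubated 4 h at 37C, then dosed with compound plus 3 nM (final) 1-alpha,25-dihydroxyvitamin D3 for 16 h. After the 2 h beta-lactamase read, viability in the same wells was read as CellTiter-Glo luminescence after 30 min at room temperature.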

Assay [8] can be described thus: qHTS assay to identify small molecule antagonists of the retinoid-related orphan receptor gamma (ROR-gamma) signaling pathway - cell viability counter screen (AID 1159520). Note: % is set by controls: 0 for no effect and ±100 for the full control effect; nearly all actives have a fitted effect of over 50% in size. The method, boiled down:
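Cytotoxicity was read from cellular ATP (CellTiter-Glo luminescence) after 16 hr at 37 C with 1 uM doxycycline induction. The inducer was added 2 hr after compound transfer to Tet-on ROR gamma CHO cells.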

The target in assay [9] is Nuclear receptor ROR-gamma (Homo sapiens) (UniProt P51449). Put plainly: qHTS assay to identify small molecule antagonists of the retinoid-related orphan receptor gamma (ROR-gamma) signaling pathway (AID 1159521; note: nearly all actives have a fitted effect of over 50% in size; note: potency is the fitted concentration of half-maximal effect). An outline of the steps:
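Tet-on ROR-gamma CHO cells with ROR response element-luciferase reporter; compounds added 2 hr before 1 uM doxycycline induction, then 16 hr at 37 C. Antagonism scored as decreased ONE-Glo luminescence.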

Assay [10] deals with Retinoic acid receptor RXR-alpha (Homo sapiens) (UniProt P19793). Put plainly: qHTS assay to identify small molecule agonists of the RXR signaling pathway (AID 1159527; calls by dose curve; note: % is set by controls: 0 for no effect and ±100 for the full control effect; nearly all actives have a fitted effect of over 35% in size). An outline of the steps: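 GeneBLAzer RXR-alpha-UAS-bla HEK 293T cells in 2% charcoal-stripped FBS medium were exposed to compounds for 16 hr at 37 C in agonist mode. Beta-lactamase reporter read as 460/530 nm FRET ratio after 2 hr substrate loading.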

Assay [11] can be described thus: qHTS assay to identify small molecule agonists of the RXR signaling pathway - cell viability counter screen (AID 1159529). For activity change, negative = cytotoxicity: % is set by controls: 0 for no effect and ±100 for the full control effect. Note: nearly all actives have a fitted effect of over 50% in size. Note: potency is the fitted concentration of half-maximal effect. The method, boiled down:
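RXR-alpha-UAS-bla HEK 293T cells in medium with 2% charcoal-stripped FBS were pre-incubated 5 hr, then compound-treated 16 hr at 37 C. Viability was read by CellTiter-Glo luminescence in the same wells as the beta-lactamase assay, with tetraoctyl ammonium bromide as positive control.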

A short description of assay [12]: qHTS assay to identify small molecule antagonists of the retinoic acid receptor (RAR) signaling pathway (AID 1159552). An outline of the steps: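 Retinol signaling pathway inhibitors screened in C3RL4 RARE-luciferase reporter cells seeded overnight at 37 C, then compounds added with 1 uM (final) retinol as pathway substrate. After 6 hr at 37 C, luciferase luminescence read after 30 min at room temperature.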

Assay [13] is described as follows: qHTS assay to identify small molecule agonists of the vitamin D receptor (VDR) signaling pathway - cell viability counter screen (AID 743224). The method, boiled down:
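Cells: VDR-bla, 2,000/well, settled 4 h. Treatment: compounds in DMSO, 16 h, 37C/5% CO2. Readout: CellTiter-Glo luminescence after 30 min RT.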

Assay [14] in a line: qHTS assay to identify small molecule agonists of the retinoic acid receptor (RAR) signaling pathway (AID 1159553). For activation: % is set by controls: 0 for no effect and ±100 for the full control effect. Note: potency is the fitted concentration of half-maximal effect. Conditions: C3RL4 RARE luciferase reporter, agonist, 6 h; activation: at 73.3 µM (top of the series) unless noted. An outline of the steps:
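Seed C3RL4 reporter cells at 1,000 per well and incubate overnight at 37 C. Add compounds in DMSO, incubate 6 hr. Add luciferase reagent, wait 30 min at room temperature, read luminescence.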

Retinoic acid receptor RXR-alpha (Homo sapiens), sequence (P19793 whole entry, looked up): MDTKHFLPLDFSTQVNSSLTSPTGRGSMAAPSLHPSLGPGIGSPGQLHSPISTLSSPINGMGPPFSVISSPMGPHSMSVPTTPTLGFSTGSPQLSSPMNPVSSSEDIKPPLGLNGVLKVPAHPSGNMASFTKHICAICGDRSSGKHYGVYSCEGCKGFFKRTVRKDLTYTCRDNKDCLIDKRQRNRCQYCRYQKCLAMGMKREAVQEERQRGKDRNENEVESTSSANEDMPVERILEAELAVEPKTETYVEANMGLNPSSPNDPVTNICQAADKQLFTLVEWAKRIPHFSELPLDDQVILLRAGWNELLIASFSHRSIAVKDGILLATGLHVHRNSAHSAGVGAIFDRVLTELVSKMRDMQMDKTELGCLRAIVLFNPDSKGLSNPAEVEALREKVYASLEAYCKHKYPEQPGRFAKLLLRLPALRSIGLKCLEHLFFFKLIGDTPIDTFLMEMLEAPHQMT

In the case of `COc1cc2nc(N3CCN(C(=O)c4ccco4)CC3)nc(N)c2cc1OC`, the Potency entry in [1], in assay [2] and in [3] was “inactive” throughout. In addition, the viability change, negative = cytotoxic in [4] was -7.1% [at 15.8 µM]. In addition, the activation in assay [5] was 3.7% [at 15.8 µM]. Also, the activity change, negative = cytotoxicity in [6] was -9.47% [at 19 µM].

Turning to `Cc1ccc(O)c(O)c1`, the Potency entry in assay [7], in [1], in [2], in [3], in assay [4] and in [5] was “inactive” throughout.

For the molecule `NC(=O)c1cccc([N+](=O)[O-])c1`, the Potency result in assay [7], in assay [1], in assay [2], in assay [8], in assay [9] and in [4] was “inactive” each time. For the same molecule, the Potency entry in assay [5], in assay [10], in assay [11], in assay [6] and in assay [12] was “inactive” each time.

In the case of `CC1=Nc2ccccc2C1(C)C`, the Potency entry in assay [7], in assay [1], in assay [2], in assay [3], in assay [4] and in assay [11] was “inactive” in each case.

In the case of `CN1CCN(Cc2cc(-c3ccc4[nH]c(=O)oc4c3)co2)[C@@H](c2ccc(F)cc2)C1`, the Potency entry in assay [1], in assay [2], in assay [3], in assay [4], in [11] and in assay [6] was “inactive” each time. In addition, the Potency in assay [9] is 26.3 µM (active).

On to `C[Si](Cl)(c1ccccc1)c1ccccc1`, for which the Potency entry in assay [13], in assay [7], in assay [1], in assay [2], in assay [3] and in [9] was “inactive” in each case. Moreover, the Potency entry in [4], in [10], in [11] and in assay [6] was “inactive” each time.

Take `OC12N=C(c3ccccc3)SC1Cc1cc(Cl)ccc12` (centres undefined): the Potency result in [13], in assay [7], in assay [1], in [2], in assay [3] and in [9] was “inactive” each time. Further, the Potency result in assay [4], in assay [6] and in assay [12] was “inactive” throughout. Besides, the values for the Potency in assay [11] and in assay [14] were 54.9 µM (active) and 1.22 µM (active), respectively.

With `O=[N+]([O-])c1cccc(C(F)(F)F)c1`, the Potency entry in [13], in [1], in assay [2], in [8], in [9] and in assay [4] was “inactive” throughout. Besides, the Potency entry in assay [5], in assay [10] and in [6] was “inactive” each time.

Regarding `CCCC[P+](C)(CCCC)CCCC`, the Potency result in assay [1], in assay [2], in assay [8], in [9], in assay [4] and in assay [5] was “inactive” throughout. In addition, the Potency entry in [10], in assay [11], in [6], in assay [12] and in assay [14] was “inactive” in each case.

For the molecule `Cc1ccc(C)cc1`, the Potency entry in [13], in [7], in assay [1], in assay [2], in assay [8] and in [9] was “inactive” in each case. The Potency entry in assay [4], in [5], in [10], in [11], in [6] and in [12] was “inactive” in each case. Moreover, the Potency entry in assay [14] was “inactive”.

`COC(C)=O`: the Potency result in assay [13], in [7], in assay [1], in assay [2], in assay [8] and in assay [9] was “inactive” throughout. In addition, the Potency entry in [4], in [5], in assay [10], in assay [6], in assay [12] and in [14] was “inactive” throughout.

In the case of `c1cnccn1`, the Potency result in assay [7], in assay [1], in [2], in [8], in assay [9] and in [4] was “inactive” throughout. Moreover, the Potency entry in assay [5], in assay [10], in assay [11], in assay [6], in assay [12] and in [14] was “inactive” throughout.
